About 83,000 compounds went through this panel and 20% of them were active in at least one assay; those are over-represented in the sample as a whole.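 Values shown are percent growth following 48 h exposure of cells in 96-well plates to a single concentration of compound; below 10 was considered active.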 Active and inactive are the calls of the source.

This assay deals with TK-10 renal. Put plainly: NCI-60 one-dose screen, 48 h (100 = growth as untreated, 0 = no growth, -100 = all killed). To be noted: 10 µM unless noted. How it is done: Growth inhibition of the TK-10 human tumor cell line is measured as a screen for anti-cancer activity. Cells are grown in 96 well plates and exposed to the test compound for 48 hours. Compounds are tested at a single concentration, which is 10^-5 M for most compounds. The reported endpoint is percent growth (GI% or GIPRCNT), where numbers from 0 - 100% represent growth inhibition, and numbers from -100% - 0 represent cell death. For example, a value of 40 represents 60% growth inhibition. A value of 0 means no net growth occurred over the course of the experiment. A value of -40 indicates 40% of cells at the beginning of the experiment died by the end of the experiment. A value of -100 means all cells are dead at the end of the experiment.
NCI-60 Human Tumor Cell Lines Screen was performed using the standard one-dose NCI protocol, which is described in more detail at https://dtp.cancer.gov/discovery_development/nci-60/default.htm.
Compounds with GIPRCNT values below 10 were considered active. Activity score was based on GIPRCNT using the following formula: […]
Score is 0 for GIPRCNT values of 100 or above, 50 for GIPRCNT values of 0, and 100 for GIPRCNT values of -100.
With `COc1ccc2c(CCC(c3ccccc3)c3ccccc3)c3[n+](cc2c1OC)CCc1cc2c(cc1-3)OCO2`, the growth was 8.09% (active).

Regarding `CCN1CCN(c2nc(C)cc(N(CCCNc3ccnc4cc(Cl)ccc34)Cc3ccc4c(c3)OCO4)n2)CC1`, the growth is -70.7% (active).

In the case of `FC(F)c1nc2ccccc2n1-c1nc(N2CCOCC2)nc(N2CCOCC2)n1`, the growth was -27.9% (active).

`O=C(O)c1ccc2c(c1)nc(Nc1cccc(Cl)c1)c1ccncc12`: the growth was 0.456% (active).

`COC(=O)[C@]12CC[C@@H](C)[C@H](C)[C@@H]1C1=CC[C@@H]3[C@@]4(C)C(c5cnco5)=C[C@@](C)(CO)C4=CC[C@@]3(C)[C@]1(C)CC2`: the growth is 69.6% (inactive).

Turning to `CNc1ncc2cc(-c3cc(NC(=O)NCCC(C)(C)C)c(F)cc3C)c(C)nc2n1`, the growth was -4.98% (active).

Turning to `c1cc[n+](Cc2c3ccccc3cc3c2ccc2ccccc23)cc1`, the growth was 78.1% (inactive).

With `O=C(Cn1ccnc1)Nc1ccc(-c2nc3ccccc3s2)cc1`, the growth was 81.8% (inactive).

Turning to `COc1ccc(C2OC(c3cc(-c4cc5ccccc5o4)nn3-c3ccccc3)=NN2C(C)=O)cc1` (stereo not given), the growth was 111% (inactive).

With `CCN(CC)C(=O)C[N+](C)(C)CCOC(c1ccccc1)c1ccccc1`, the growth is 98.2% (inactive).

`NC1=Nc2ccccc2N(O)N1`: the growth is 94.7% (inactive).

In the case of `O=C1C=CC2(NN=C(c3ccccc3)N2c2cccc(Cl)c2)C(Cl)=C1` (stereo not given), the growth was 100% (inactive).

Turning to `C=CC(=O)N1CCC(Oc2cc3c(Nc4ccc(Cl)c(Cl)c4F)ncnc3cc2OC)CC1`, the growth is -7.41% (active).

For `CC1(C)NC(=O)c2[nH]c3c(Cl)c(Cl)ccc3c2C1C#N` (stereo not given), the growth was 63.2% (inactive).

Take `Cc1nn(-c2nc3ccccc3[nH]2)c2c1C(c1ccc(O)cc1)CC(=O)N2` (stereo not given): the growth is 86.9% (inactive).

On to `CN(C)C[C@@H]1CCn2cc(c3ccccc32)C2=C(C(=O)NC2=O)c2cn(c3ccccc23)CCO1`, for which the growth is 11.5% (inactive).

With `O=C(NO)c1ccc(Cn2c(=O)n(-c3ccccc3F)c(=O)c3ccccc32)cc1`, the growth is 6.07% (active).

On to `CCOC(=O)C1=C(C)N=C2Sc3cccc(OC)c3N2[C@H]1c1ccccn1`, for which the growth was 117% (inactive).

For the compound `CCCCCC(=O)OCc1ccc(Cl)c(Cl)c1`, the growth is 104% (inactive).

As for `Cc1nc(NC(=O)N2CCC[C@H]2C(N)=O)sc1-c1ccnc(C(C)(C)C(F)(F)F)c1`, the growth was 13.3% (inactive).

As for `CCNC(=O)C#Cc1ccc2c(C(=Nc3ccc(CN(C)C)cc3)c3ccccc3)c(O)[nH]c2c1`, the growth was 25.7% (inactive).

In the case of `CC(C)OP(=O)(CCC(=O)c1c[nH]c2ccccc12)OC(C)C`, the growth is 97.8% (inactive).

Consider `CN1CCC(COc2cnc(-c3cccc(Cn4nc(-c5cccc(C#N)c5)ccc4=O)c3)nc2)CC1`, for which the growth is 102% (inactive).

For the compound `COc1cc(N2CCC(N3CCN(C)CC3)CC2)ccc1Nc1ncnc(Nc2ccccc2S(=O)(=O)C(C)C)n1`, the growth was 108% (inactive).

Take `C=CCCCOC1[C@H](OCc2ccccc2)C(OCc2ccccc2)C(OC)O[C@@H]1CNC(=O)c1cccc(I)c1` (stereo not given in full): the growth was 64.5% (inactive).

As for `CC(=O)Nc1cccc(-n2c(=O)n(C3CC3)c(=O)c3c(Nc4ccc(I)cc4F)n(C)c(=O)c(C)c32)c1`, the growth is 21.8% (inactive).

Regarding `C[C@H](NC(=O)c1c(N)nn2cccnc12)c1cc2cccc(C#Cc3cnn(C)c3)c2c(=O)n1-c1ccccc1`, the growth is -9.96% (active).

For the compound `COC(=O)[C@@H](OC)[C@@H]1Cc2cc3cc(OC4CC(OC5CC(O)C(O)C(C)O5)C(O)C(C)O4)c(C)c(O)c3c(O)c2C(=O)[C@H]1OC1CC(OC2CC(OC3CC(C)(O)C(O)C(C)O3)C(O)C(C)O2)C(O)C(C)O1` (stereo not given in full), the growth was 13.7% (inactive).

As to `FC(F)(F)c1ccc(CNc2ccc(Cc3c[nH]c4ncc(Cl)cc34)cn2)cn1`, the growth is 18.3% (inactive).

`O=C(NCCO)Nc1ccc(-c2nc(N3CCOCC3)c3cccn3n2)cc1`: the growth is -23.5% (active).

In the case of `COc1cc2c(cc1OCCCCCCN1CCN(c3ncnc4ccccc34)CC1)N=CC1CCCN1C2=O` (stereo not given), the growth is 1.29% (active).

`N#CC1(C#N)C(c2cccs2)NC(c2cccs2)C1(C#N)C#N` (stereo not given): the growth was 114% (inactive).

For the compound `COC(=O)[C@H](Cc1ccccc1)NC(=O)[C@@H](OC)[C@@H]1Cc2cc3cc(OC4CC(OC5CC(O)C(O)C(C)O5)C(O)C(C)O4)c(C)c(O)c3c(O)c2C(=O)[C@H]1OC1CC(OC2CC(OC3CC(C)(O)C(O)C(C)O3)C(O)C(C)O2)C(O)C(C)O1` (stereo not given in full), the growth was 6.76% (active).

As for `COc1cc2ncnc(Nc3ccc(O)cc3)c2cc1OC`, the growth is 2.22% (active).

On to `COc1cc(Nc2ncc(F)c(Nc3ccc4c(n3)NC(=O)C(C)(C)O4)n2)cc(OC)c1OC`, for which the growth was 27.2% (inactive).

For the compound `Cc1cc(Nc2ncnc3ccc(NC4=NC(C)(C)CO4)cc23)ccc1Oc1ccn2ncnc2c1`, the growth is 1.72% (active).

Take `O=C(Cn1c(=O)ccn(CCCCCCCCOc2ccc(Br)cc2)c1=O)Nc1ccc(Oc2ccc(Cl)cc2)cc1`: the growth was 69.6% (inactive).

Regarding `CC(C)(C)c1cnc(CSc2cnc(NC(=O)C3CCNCC3)s2)o1`, the growth is 5.16% (active).

On to `Clc1nc(Cl)c2ncn(CC#CCn3cnc4c(Cl)nc(Cl)nc43)c2n1`, for which the growth was -31.5% (active).

Take `CC(C)Nc1cc(-c2c[nH]c(C(=O)N[C@H](CO)c3cccc(Cl)c3)c2)c(Cl)cn1`: the growth was 16.2% (inactive).

(Values after PubChem BioAssay (NCI).)
